Source: PubChem BioAssay (Tox21)
Results filed as inconclusive are left out. Entries that show only a call come without a potency. Calls of active or inactive are those of the source. Calls come from the whole dose curve.

What follows are molecules tested against 5-hydroxytryptamine receptor 2A (Homo sapiens) (UniProt P28223) (assay: 5-hydroxytryptamine receptor 2A (HTR2A) small molecule agonists, cell-based qHTS assay (AID 1963587; note: nearly all actives have a fitted effect of over 30% in size)). Conditions: HTR2A-CHO cells, calcium flux fluorescence, agonist mode; series mostly up to 76.8 µM.
Chain of 5-hydroxytryptamine receptor 2A (Homo sapiens) (P28223 whole entry, looked up): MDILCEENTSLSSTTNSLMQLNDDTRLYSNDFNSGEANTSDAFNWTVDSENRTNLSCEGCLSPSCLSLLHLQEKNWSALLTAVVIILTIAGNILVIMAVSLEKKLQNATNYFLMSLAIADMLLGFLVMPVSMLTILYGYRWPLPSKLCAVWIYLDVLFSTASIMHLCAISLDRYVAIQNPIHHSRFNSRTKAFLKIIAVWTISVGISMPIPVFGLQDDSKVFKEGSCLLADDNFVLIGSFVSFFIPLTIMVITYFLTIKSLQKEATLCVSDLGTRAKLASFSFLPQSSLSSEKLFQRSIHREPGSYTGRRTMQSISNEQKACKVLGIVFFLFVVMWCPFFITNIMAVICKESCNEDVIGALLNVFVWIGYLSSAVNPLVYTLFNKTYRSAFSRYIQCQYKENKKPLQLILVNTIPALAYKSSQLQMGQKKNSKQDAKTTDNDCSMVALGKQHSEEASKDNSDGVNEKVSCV
Source text: National Center for Advancing Translational Sciences [NCATS]
Division of Preclinical Innovation [DPI]
U.S. Environmental Protection Agency [EPA]
National Institutes of Environmental Health Sciences [NIEHS]
National Toxicology Program [NTP]
U.S. Food and Drug Administration [FDA]
The HTR2A receptor is a subtype of the 5-HT2 receptor that belongs to the serotonin receptor family and is a G protein-coupled receptor (GPCR). The HTR2A-CHO cell line stably expressing human 5-hydroxytryptamine receptor 2A (HTR2A) can be used for screening agonists of interactions between 5-HT2 and its ligands. The HTR2A-CHO calcium flux assay is a homogeneous fluorescence-based assay for detecting the intracellular calcium level using FDSS kinetic plate reader system.
HTR2A-CHO cells were dispensed at 2000 cells/3uL/well in 1536-well black-clear bottom plates using a Multidrop Dispenser. After the assay plates were incubated at a 37 C/5% CO2 incubator for 18 h, 3 uL of Dye Loading Buffer was transferred to the assay plate by a Flying Reagent Dispenser. The assay plates were incubated at 37 C for 1h. For agonist mode, 23 nL of compounds dissolved in DMSO, positive controls or DMSO only was transferred to the assay plate by a pin tool. The fluorescence intensity in the plates was measured using FDSS 7000EX kinetic plate reader for 2 min at 1 sec intervals.
Potency is the fitted concentration of half-maximal effect.

SMILES | Potency | activation
c1ccc(C[P+](c2ccccc2)(c2ccccc2)c2ccccc2)cc1 | inactive | –
CC1(C)C(=O)C(C)(C)C1=O | inactive | –
CC1CCCO1 (stereo not given) | inactive | –
O=C(O)c1cc(Cl)cc([N+](=O)[O-])c1Cl | inactive | –
Cc1cccn2c(=O)c(-c3nnn[nH]3)cnc12 | – | 1.65% [at 15.9 µM] (inactive)
C=CCOc1c(Br)cc(Br)cc1Br | inactive | –
CCCC(c1cc(C(C)(C)C)c(O)cc1C)c1cc(C(C)(C)C)c(O)cc1C | 9.89 µM (active) | –
CCOC(=O)C(=O)c1csc(NC=O)n1 | inactive | –
CCOC(=O)c1ccccc1 | inactive | –
CCC(C)COC(=O)CC(C)C (stereo not given) | inactive | –
CN(C)CCCOC1(Cc2ccccc2)CCCCCC1 | inactive | –
O=C(OCC(COC(=O)c1ccccc1)(COC(=O)c1ccccc1)COC(=O)c1ccccc1)c1ccccc1 | inactive | –
CC(C)(C)C(=O)O | inactive | –
CN1CCC[C@@H]1Cc1c[nH]c2ccc(CCS(=O)(=O)c3ccccc3)cc12 | 0.107 µM (active) | –
O=C1c2ccccc2C(=O)C1c1ccc2ccccc2n1 | inactive | –
CCCCCCCCCCn1cc[n+](CCCCCCCCCC)c1C | 55 µM (active) | –
Cn1c(=O)cc(Oc2ccc(F)cc2F)c2cnc(NCC(C)(C)O)nc21 | inactive | –
CCCCC(=O)O[C@]1(C(=O)CO)CC[C@H]2[C@@H]3CCC4=CC(=O)CC[C@]4(C)[C@H]3[C@@H](O)C[C@@]21C | inactive | –
CC(C)C(O)C(C)(C)CO (stereo not given) | inactive | –
OCCCCC(O)CO (stereo not given) | inactive | –

SMILES | Potency | activation
CC(C)(C)c1cc(CCC(=O)NN)cc(C(C)(C)C)c1O | inactive | –
O=C(O)C(=O)Cc1c[nH]c2ccccc12 | inactive | –
CC(=O)C1CCCCC1=O (stereo not given) | inactive | –
CCCCCCCC/C=C\CCCCCCCCN | 21.3 µM (active) | –
CC(C)=CCC/C(C)=C/CC/C(C)=C/C(=O)OCC(=O)[C@@]1(O)CC[C@H]2[C@@H]3CCC4=CC(=O)C=C[C@]4(C)[C@H]3[C@@H](O)C[C@@]21C | inactive | –
O=c1cccccc1O | inactive | –
Cc1cc2c(cc1S(N)(=O)=O)S(=O)(=O)CCC2 | inactive | –
O=CN1CCOCC1 | inactive | –
Nc1nc(CC(=O)O)cs1 | inactive | –
CC(C)(C)C(=O)CC(=O)C(C)(C)C | inactive | –
O=C1[C@H](CC[C@H](O)c2ccc(F)cc2)[C@@H](c2ccc(O)cc2)N1c1ccc(F)cc1 | inactive | –
O=C(O)CCC(=O)c1ccc(-c2ccccc2)cc1 | inactive | –
CCCCCOC(=O)CCCC | inactive | –
O=c1c2ccccc2nnn1CCl | inactive | –
O=C1OC(=O)C2C3C=CC(C3)C12 (stereo not given) | inactive | –
CC(O)CN(CCCN(C)C)CCCN(C)C (stereo not given) | inactive | –
C=CC(=O)O | inactive | –
Cn1c(N)c(N=O)c(=O)n(C)c1=O | inactive | –
O=CC(=O)c1ccccc1 | inactive | –
CC(C)(C)NCC(O)COc1ccc(NC(=O)NC2CCCCC2)cc1 (stereo not given) | inactive | –
